Our source for the composite z-score and z-score values is PubChem BioAssay.

Test [1] relates to XIP peptide (Xip251-270) binding. In words: small-molecule binders of XIP peptide, primary screen, biochemical, small-molecule microarray, fluorescence 635/667 nm, 0.1 µg/mL protein (AID 1182). The note with it: fluorescent protein binding, 635 nm, higher = more signal, called active from +8 up or from −8 down.
The subject of the next test is XIP peptide (Xip251-270). In words: small-molecule binders of XIP peptide, primary screen, biochemical, small-molecule microarray, fluorescence 635/667 nm, 0.5 µg/mL protein (AID 1183). The note with it: small-molecule microarray binding, fluorescence 635 nm; higher = more signal.
A short description of test [2]: Plasmodium falciparum growth inhibition, primary screen, strain 3D7, DAPI fluorescence, 100 nL (AID 1184).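 Also: parasites grown inside human red blood cells in medium with human serum.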 The note with it: P. falciparum 3D7 growth, 3 d, higher = more signal.
The target in test [3] is Homeobox protein Hox-A13 (Mus musculus) (UniProt Q62424). The test is described as follows: inhibitors of HoxA13-DNA binding, primary screen, biochemical, fluorescence polarization, labeled oligonucleotide (AID 1185). The note with it: 15 min, higher = more signal, called active from +8 up or from −8 down. A general note: Fluorescence polarisation rises when a labelled molecule tumbles more slowly, as on binding a larger partner.

Test [4] can be described thus: inhibitors of hydroxyurea-induced Chk1 phosphorylation, primary screen, imaging, HeLa, phospho-Chk1 antibody, percent positive cells (AID 1186). The note with it: hydroxyurea-induced phospho-Chk1 immunofluorescence imaging, higher = more signal.
Test [5] can be described thus: inhibitors of hydroxyurea-induced Chk1 phosphorylation, primary screen, imaging, HeLa, phospho-Chk1 nuclear intensity (AID 1187). The note with it: hydroxyurea-induced phospho-Chk1 immunofluorescence imaging, higher = more signal.

Each structure is given as a SMILES string. Activity calls are given as the source filed them. Unless noted, no rule for the calls is given here.

Chain of Homeobox protein Hox-A13 (Mus musculus) (Q62424 whole entry, looked up): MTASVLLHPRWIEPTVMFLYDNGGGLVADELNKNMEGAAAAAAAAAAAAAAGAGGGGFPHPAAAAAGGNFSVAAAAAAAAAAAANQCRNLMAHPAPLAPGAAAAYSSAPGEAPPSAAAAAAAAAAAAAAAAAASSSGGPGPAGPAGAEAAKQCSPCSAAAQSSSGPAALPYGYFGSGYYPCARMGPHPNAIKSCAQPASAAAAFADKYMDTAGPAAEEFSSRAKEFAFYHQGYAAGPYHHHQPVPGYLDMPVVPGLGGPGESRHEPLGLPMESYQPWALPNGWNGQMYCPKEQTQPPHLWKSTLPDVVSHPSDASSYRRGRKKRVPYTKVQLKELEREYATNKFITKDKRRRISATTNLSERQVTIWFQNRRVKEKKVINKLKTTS

`COC(=O)[C@@]1(Cc2ccc(OC)cc2)[C@H]2c3cc(C(=O)N(C)C)n(Cc4ccc(C(F)(F)F)nc4)c3C[C@H]2CN1C(=O)c1ccccc1`: the composite z-score in test [1] was 0.233 (inactive); in the test on XIP peptide (Xip251-270), 0.497. Further, the z-score in test [2] was 0.526; in test [3], -3.56 (inactive); in test [4], 0.832 (inactive); in test [5], 0.858 (inactive).

With `COCCCNC(=O)[C@@H]1c2ccccc2C(=O)N(Cc2ccccc2OC)[C@H]1c1ccc(CO)cc1`, the results for the composite z-score (in test [1]; with XIP peptide (Xip251-270)) were 0.694 (inactive) and -0.0218, respectively. Also, the z-score in test [2] is -1.99; in test [3], -2.85 (inactive); in test [4], -0.481 (inactive); in test [5] it was -0.576 (inactive).

On to `CC(C)C(=C=CC[C@H](O)c1ccc(CO)o1)CCO`, for which the composite z-score in test [1] was 0.352 (inactive); in the test on XIP peptide (Xip251-270), 0.792. The z-score in test [2] was 1.27; in test [3], -4.02 (inactive); in test [4], -0.301 (inactive); in test [5], -0.0779 (inactive).

With `O=C(O)[C@H]1C[C@H]2C(=O)N3CCC[C@H]3C(=O)N2[C@H]1c1ccc(O)cc1`, the composite z-score was -0.469 (inactive) in test [1] and -0.0016 with XIP peptide (Xip251-270). Besides, the z-score is 0.351 in test [2], -1.01 (inactive) in test [3], 0.272 (inactive) in test [4] and 0.267 (inactive) in test [5].

With `CCCCCCc1nc(-c2ccc(-c3ccc(Cl)c(Cl)c3)o2)cc2c1[Si](C(C)C)(C(C)C)O[C@H]2c1ccccc1`, the composite z-score in test [1] was 2.93 (inactive); in the test on XIP peptide (Xip251-270) it was 0.393. The z-score is -1.3 in test [2], -1.4 (inactive) in test [3], -0.682 (inactive) in test [4] and -0.449 (inactive) in test [5].

For the compound `CC(C)(C)OC(=O)CC[C@]1(C(=O)NCCN2CCOCC2)COC(c2ccc(OCCCO)cc2)=N1`, the results for the composite z-score (in test [1]; in the test with XIP peptide (Xip251-270)) were 1.16 (inactive) and 0.759, respectively. The z-score in test [2] is 0.51; in test [3], -3.66 (inactive); in test [4], -0.131 (inactive); in test [5], 0.0826 (inactive).

Regarding `COc1ccc([Si](C)(C)[C@@H]2[C@@H](CCO)O[C@]3(C(=O)N(Cc4cccc(N5CCOC5=O)c4)c4ccccc43)[C@H]2C)cc1`, the composite z-score was 0.473 (inactive) in test [1] and 0.332 in the test with XIP peptide (Xip251-270). The z-score in test [2] was -2.54; in test [3], -4.2 (inactive); in test [4] it was -0.609 (inactive); in test [5] it was -0.553 (inactive).

In the case of `COC(=O)[C@@]1(Cc2ccc(OC)cc2)[C@H]2c3cc(C(=O)N4CCCC4)n(Cc4nc5ccccc5[nH]4)c3C[C@H]2CN1C(=O)c1ccccc1`, the composite z-score in test [1] was 1.01 (inactive); in the test on XIP peptide (Xip251-270) it was 0.636. The z-score is -1.22 in test [2], -2.23 (inactive) in test [3], 0.732 (inactive) in test [4] and 0.409 (inactive) in test [5].

Regarding `[N-]=[N+]=NCc1ccccc1[C@H]1OC(c2ccc(OCCCO)cc2)=N[C@@]1(Cc1ccccc1)C(=O)N1CCCCC1`, the values for the composite z-score (in test [1]; with XIP peptide (Xip251-270)) were -0.178 (inactive) and 0.625, respectively. Also, the z-score in test [2] is -2.4; in test [3], -4.35 (inactive); in test [4] it was -0.959 (inactive); in test [5], -1.5 (inactive).

On to `C=CC[C@]1(C(=O)N2CCOCC2)N=C(c2ccc(OCCCO)cc2)O[C@H]1c1ccccc1N=[N+]=[N-]`, for which the composite z-score in test [1] was 0.821 (inactive); with XIP peptide (Xip251-270) it was 0.75. Also, the z-score in test [2] was -1.92; in test [3], -4.01 (inactive); in test [4] it was -0.528 (inactive); in test [5], -0.67 (inactive).

Consider `C=CCNC(=O)[C@H]1[C@@H]2C(=O)O[C@@H](c3ccccc3)[C@@H](c3ccccc3)N2[C@@H](c2ccc(OCCO)cc2)[C@]12C(=O)Nc1ccc(C#CCC(C(=O)OC)C(=O)OC)cc12`, for which the composite z-score in test [1] is 1.06 (inactive); in the test on XIP peptide (Xip251-270), 0.635. For the same compound, the z-score was -2.03 in test [2], -2.29 (inactive) in test [3], 0.239 (inactive) in test [4] and 0.514 (inactive) in test [5].

With `Cc1ccc(/C=C/C=O)cc1`, the composite z-score in test [1] was 0.551 (inactive); in the test with XIP peptide (Xip251-270), 0.284. Moreover, the z-score in test [2] was 1.39; in test [3], -1.15 (inactive); in test [4], 0.503 (inactive); in test [5] it was 0.713 (inactive).

On to `COc1ccc([Si](C)(C)[C@H]2[C@H](CC(=O)N3CCC[C@H]3CO)O[C@@]3(C(=O)N(Cc4cccc(N5CCOC5=O)c4)c4ccccc43)[C@@H]2C)cc1`, for which the composite z-score in test [1] is 0.991 (inactive); in the test with XIP peptide (Xip251-270), 0.672. Moreover, the z-score in test [2] is -1.42; in test [3] it was -4.71 (inactive); in test [4], 0.835 (inactive); in test [5], 0.936 (inactive).

Regarding `CC(=O)n1cc(C(O)C2C=CC3C(=O)NC(=O)C3N2Nc2ccccn2)c2ccccc21` (configuration not stated), the composite z-score in test [1] is -0.251 (inactive); in the test on XIP peptide (Xip251-270) it was 0.785. The z-score in test [2] is 0.249; in test [3], -2.99 (inactive); in test [4] it was 0.5 (inactive); in test [5] it was -0.392 (inactive).

As to `CCOC(=O)C[C@H]1[C@H](OC(=O)c2cc3ccccc3oc2=O)[C@@H](NC(=O)CC(C)C)c2cc(OCCCO)ccc2N1C(=O)c1ccccc1`, the composite z-score in test [1] is -0.131 (inactive); in the test on XIP peptide (Xip251-270) it was 0.495. Further, the z-score in test [2] is -1.89; in test [3], -1.53 (inactive); in test [4], -0.315 (inactive); in test [5], 0.0139 (inactive).

For the compound `C=CCOC(=O)[C@H]1[C@@H]2C(=O)O[C@@H](c3ccccc3)[C@@H](c3ccccc3)N2[C@@H](c2ccc(OCCOC(=O)[C@@H]3C[C@@H]4C(=O)N5CCC[C@H]5C(=O)N4[C@@H]3c3cccc(OCCO)c3)cc2)[C@]12C(=O)Nc1ccc(I)cc12`, the composite z-score in test [1] was 0.108 (inactive); in the test on XIP peptide (Xip251-270) it was 0.792. In addition, the z-score in test [2] is -1.66; in test [3], 2.03 (inactive); in test [4], 0.351 (inactive); in test [5], 0.557 (inactive).

On to `COC(=O)[C@]1(CCC(=O)OC(C)(C)C)N=C(c2ccc(OCCCO)cc2)O[C@@H]1c1ccccc1`, for which the composite z-score in test [1] was 1.87 (inactive); in the test on XIP peptide (Xip251-270) it was 0.761. Also, the z-score is -2.31 in test [2], -4.4 (inactive) in test [3], -0.621 (inactive) in test [4] and -0.545 (inactive) in test [5].
